# Bioassay records from PubChem BioAssay.
# This is a sample that favours compounds with a hit; in the whole collection about 1% have one here.
# FEN1 inh = qHTS Assay for the Inhibitors of Human Flap endonuclease 1 (FEN1); P39748; Recombinant FEN1 flap cleavage, fluorescence, 15 min; Potency, µM (top dose mostly 114 µM), most hits filed as inhibitors; actives 0.35% (n = 390,000); also: nearly all actives have a fitted effect of over 65% in size
#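 Recombinant FEN1 (10 nM) was preincubated with pin-transferred compounds for 15 min at room temperature, then flap DNA substrate (50 nM final) was added. Plates were read at 0 and 15 min, and normalized concentration–response data were fitted to a four-parameter Hill equation.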
# APEX1 inh = qHTS Assay for Inhibitors of the Human Apurinic/apyrimidinic Endonuclease 1 (APE1); actives 0.35% (n = 350,000); DNA repair nuclease/redox regulator APEX1 (Homo sapiens), P27695; Potency, µM (titrated, usually from 65.8 µM), usual class: inhibitors; AID 2517, 2012; recombinant APE1, TAMRA/BHQ-2 abasic DNA cleavage fluorescence; also: nearly all actives have a fitted effect of over 55% in size
#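 Incision of a quenched TAMRA/BHQ-2 THF abasic-site duplex (50 nM) by 0.75 nM APE1, after 15 min compound preincubation, measured as fluorescence increase over three 60 s reads. Values normalized to buffer, DMSO and NSC13755 control wells.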
# WRN helicase inh = qHTS for Inhibitors of WRN Helicase. AID 651768, 2012. Potency, µM (doses to about 114 µM), usual class: inhibitors. Bifunctional 3'-5' exonuclease/ATP-dependent helicase WRN (Homo sapiens), Q14191. actives 0.46% (n = 360,000). WRN helicase unwinding, fluorescent forked duplex, kinetic; also: nearly all actives have a fitted effect of over 55% in size
#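 WRN at 20 nM final preincubated with compound 15 min at room temperature; reaction started with 100 nM fluorophore/quencher forked duplex oligonucleotide and 2 mM ATP final. Unwinding followed kinetically by red fluorescence (ex 525, em 598 nm).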
# L3MBTL1 block = qHTS Assay for the Inhibitors of L3MBTL1. Lethal(3)malignant brain tumor-like protein 1 (Homo sapiens), Q9Y468. AlphaScreen L3MBTL1–H3K9me1 peptide binding. Potency, µM (top dose mostly 57.1 µM), usual class: inhibitors. actives 0.66% (n = 230,000). AID 485360, 2010; also: nearly all actives have a fitted effect of over 60% in size
# Target sequence (Q9Y468 whole entry, looked up): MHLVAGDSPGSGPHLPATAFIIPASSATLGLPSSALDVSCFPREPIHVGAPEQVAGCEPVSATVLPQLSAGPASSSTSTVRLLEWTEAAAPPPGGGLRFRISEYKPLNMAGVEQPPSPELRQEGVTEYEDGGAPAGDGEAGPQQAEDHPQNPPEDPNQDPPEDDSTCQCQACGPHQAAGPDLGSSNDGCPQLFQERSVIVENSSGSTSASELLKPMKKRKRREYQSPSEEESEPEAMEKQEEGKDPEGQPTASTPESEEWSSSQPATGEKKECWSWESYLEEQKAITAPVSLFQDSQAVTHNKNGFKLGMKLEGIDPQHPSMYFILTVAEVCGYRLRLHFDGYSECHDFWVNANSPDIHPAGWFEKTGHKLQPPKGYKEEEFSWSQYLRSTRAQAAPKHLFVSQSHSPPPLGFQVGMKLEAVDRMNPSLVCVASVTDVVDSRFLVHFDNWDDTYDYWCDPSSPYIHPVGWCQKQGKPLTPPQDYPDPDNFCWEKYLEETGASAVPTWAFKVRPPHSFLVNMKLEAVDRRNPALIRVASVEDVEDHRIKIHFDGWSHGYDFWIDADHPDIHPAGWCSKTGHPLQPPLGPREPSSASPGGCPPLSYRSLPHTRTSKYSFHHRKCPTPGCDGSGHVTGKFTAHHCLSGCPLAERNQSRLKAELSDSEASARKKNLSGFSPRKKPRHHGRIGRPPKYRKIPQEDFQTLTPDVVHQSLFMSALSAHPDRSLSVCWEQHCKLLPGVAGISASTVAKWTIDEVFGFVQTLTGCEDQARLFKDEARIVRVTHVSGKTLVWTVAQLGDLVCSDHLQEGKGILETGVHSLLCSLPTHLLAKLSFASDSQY
#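 AlphaScreen proximity signal between nickel-chelate acceptor and streptavidin donor beads (final 10 ug/mL) reports binding of 50 nM L3MBTL1 to 75 nM biotin-H3 K9me1 peptide; complex incubated with compounds 30 min at room temperature; cefsulodin titration as control.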
# BLM helicase inh = qHTS Assay for Inhibitors of Bloom's syndrome helicase (BLM). recombinant BLM DNA unwinding, fluorescence dequenching. Potency, µM (titrated, usually from 56.1 µM), actives largely listed as inhibitors. actives 0.2% (n = 350,000); also: nearly all actives have a fitted effect of over 35% in size
# RECQ1 inh-1 = qHTS Assay for Inhibitors of RecQ-Like Dna Helicase 1 (RECQ1) | ATP-dependent DNA helicase Q1 (Homo sapiens), P46063 | RECQ1 DNA unwinding, red fluorescence kinetic read | Potency, µM (highest dose often 57.3 µM), most hits filed as inhibitors | actives 0.54% (n = 240,000) | AID 2549, 2010; also: nearly all actives have a fitted effect of over 30% in size
#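 50 nM RECQ1T1 preincubated 15 min with compound in Tris pH 8.0 buffer with MgCl2, DTT, Tween-20 and 2.5 ug/ml poly(dI-dC); started with 200 nM TAMRA/BHQ-2 forked duplex and 2 mM ATP. Unwinding read as fluorescence (525/598 nm), two reads 2 h apart.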
# RECQ1 inh conf = Confirmation qHTS Assay for Inhibitors of RecQ-Like Dna Helicase 1 (RECQ1); shares compounds with RECQ1 inh-1; RECQ1 helicase DNA unwinding, fluorescence; Potency, µM (highest dose often 229 µM), hits mostly inhibitors; actives 28% (n = 610); AID 2708, 2010; also: nearly all actives have a fitted effect of over 45% in size
# RECQ1 ADP FP = Counterscreen for RECQ1 Inhibitors: ADP Fluorescence Polarization Displacement Assay. shares compounds with RECQ1 inh-1. ADP fluorescence polarization displacement counterscreen. Potency, µM (top dose mostly 228 µM), hits mostly inhibitors. actives 27% (n = 530). AID 2711, 2010; also: nearly all actives have a fitted effect of over 45% in size
# RECQ1 inh-2 = Confirmation qHTS Assay for Inhibitors of RecQ-Like Dna Helicase 1 (RECQ1) - Round 2 Cherry Picks | recombinant RECQ1 DNA unwinding, red fluorescence | shares compounds with RECQ1 inh-1 | actives 15% (n = 1,100) | Potency, µM (titrated, usually from 119 µM), usual class: inhibitors; also: nearly all actives have a fitted effect of over 50% in size
# A number is an active result; n = inactive; u = inconclusive; x = no result shown. Calls follow the shape of the dose curve; as a rule, active = well fitted curve in the direction sought with a large enough effect; inconclusive = small, poorly fitted or top-dose-only effect, or another doubt; inactive = no such curve, though single readings can be large; an effect the other way counts as inactive or inconclusive.
SMILES,FEN1 inh,APEX1 inh,WRN helicase inh,L3MBTL1 block,BLM helicase inh,RECQ1 inh-1,RECQ1 inh-2,others
CNS(=O)(=O)c1ccc2nc(NC(=O)/C=C/c3ccco3)sc2c1,n,u,n,x,n,u,n,
COc1ccc2nc(NC(=O)C3CCCN(S(=O)(=O)c4cccc5nsnc45)C3)sc2c1 (stereo not given),n,n,n,n,n,n,x,RECQ1 inh conf=n;RECQ1 ADP FP=n
CN(C)C1CCC(CC2CCc3ccccc32)CC1 (stereo not given),n,x,x,x,x,x,x,
CCCCn1cnc2c(=O)[nH]c(N)nc21,n,x,x,x,x,x,x,RECQ1 inh conf=n
Nc1ccn([C@@H]2O[C@H](CNCc3cnc(N4CCOCC4)nc3)[C@@H](O)[C@H]2O)c(=O)n1,x,x,n,x,x,x,x,
COc1ccc(NC(=O)COC(=O)Cc2ccc(-c3ccccc3)cc2)c(OC)c1,n,n,n,n,n,n,x,
C/C(=N\NC(=O)c1c[nH]c2ccccc12)c1ccco1,n,n,n,x,n,n,x,
CCCCn1cnc2c(Sc3c([N+](=O)[O-])ncn3C)nc(N)nc21,n,x,n,x,x,x,x,
O=C(COc1cccnc1[N+](=O)[O-])c1ccc(Cl)s1,u,u,u,u,n,u,u,
COc1ccc(NC(=O)c2c3c(nc4ccccc24)CCC3)cc1S(=O)(=O)N1CCOCC1,n,u,u,31.6µM,u,22.4µM,u,
COc1ccccc1-c1cccc(-c2nc(C(=O)N3CCCCC3)cc3c2[C@@H](CCO)N(S(=O)C(C)(C)C)C3)c1 (stereo not given in full),x,x,n,x,x,x,x,
O=C(CN1CCN(c2ccc(O)cc2)CC1)Nc1ccc2c(c1)OCCO2,n,u,n,n,n,u,n,
COc1ccc2c(c1)-c1c(ssc1=S)C(C)(C)N2C(=O)CSC1=NCCS1,n,n,n,u,n,n,x,
O=C(CSc1n[nH]c(-c2ccccc2F)n1)Nc1cc(F)ccc1F,n,n,n,n,x,x,x,
Cc1ccc2oc(=O)c3cc(C(=O)NCCCN4CCN(C)CC4)sc3c2c1,u,n,n,x,n,x,x,
O=C1/C(=C\c2ccc(O)c(O)c2)Oc2cc(O)ccc21,x,u,x,x,n,20µM,56.2µM,
COC(=O)c1sc2ccccc2c1NC(=O)c1ccc(S(=O)(=O)N2CCCCC2C)cc1 (stereo not given),n,n,n,n,n,n,x,RECQ1 inh conf=n;RECQ1 ADP FP=n
COc1cc(C2NCC(c3ccc(Cl)cc3Cl)c3c2[nH]c2ccccc32)cc(OC)c1OC (stereo not given),n,n,n,n,n,u,n,
Cc1ccc(OCC(O)CNS(=O)(=O)c2ccccc2C(=O)O)cc1 (stereo not given),n,n,n,n,n,n,x,RECQ1 inh conf=n;RECQ1 ADP FP=n
O=C(O)c1ccccc1S(=O)(=O)NCC(O)COC1CCCCC1 (stereo not given),n,n,n,n,n,n,x,
CC(C)n1c(=S)[nH]c2scc(-c3cccs3)c2c1=O,n,u,n,n,n,28µM,u,
CCN(CC)c1ccc(/C=C/C(=O)c2ccc(Br)cc2)cc1,u,n,22µM,n,n,8.9µM,50µM,RECQ1 inh conf=63µM
